Source: PubChem BioAssay
An excerpt weighted towards active compounds, which were near 19% of everything screened.
Pf growth 48h – Primary qHTS for delayed death inhibitors of the malarial parasite plastid, 48 hour incubation; Potency, µM (series often up to 28.7 µM), actives largely listed as inhibitors; AID 504832, 2011; P. falciparum luciferase growth in erythrocytes, 48 h; 310,000 compounds, 5.9% hits
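Growth was read as firefly luciferase luminescence after a 48 h, 37 C, 5% CO2 exposure of compounds to reporter-bearing P. falciparum cultures (0.1% parasitemia, 2% hematocrit final) in Albumax-supplemented RPMI 1640.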
SARS PLpro yeast – qHTS of Yeast-based Assay for SARS-CoV PLP; Potency, µM (titrated, usually from 32.9 µM), actives largely listed as activators; S. cerevisiae expressing SARS-CoV PLpro, growth rescue; 330,000 compounds, 0.19% hits; calls by dose curve; note: nearly all actives have a fitted effect of over 55% in size
AMA1 RON2 block – qHTS for Inhibitors of AMA1-RON; Towards Development of Antimalarial Drug Lead: Primary Screen | 360,000 compounds, 0.2% hits | AlphaScreen AMA1-biotinylated RON2 peptide binding | Plasmodium falciparum AMA1 (3D7) - RON2 peptide interaction | Potency, µM (highest dose often 58.2 µM), actives largely listed as inhibitors; note: nearly all actives have a fitted effect of over 45% in size
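AMA1 (3D7) with his tag at 25 nM final met compounds first, then biotinylated RON2 peptide at 25 nM; detection used donor plus acceptor beads, 10 µg/mL apiece, read by AlphaScreen after 30 min at room temperature.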
Cycloheximide cs – Cycloheximide Counterscreen for Small Molecule Inhibitors of Shiga Toxin; max response, %; AID 2314, 2010; 300,000 compounds, 12% hits; cell reporter, cycloheximide protein synthesis inhibition counterscreen; in the data active = max response mostly above about 13%, no sharp cut-off; inactive = mostly below about 14%; note: read at 38.3 µM for the half of the compounds with a filed dose
Shiga toxin inh – A qHTS for Small Molecule Inhibitors of Shiga Toxin; Vero cells, Shiga toxin protein synthesis inhibition reporter; inhibition, % at 38.7 µM; 290,000 compounds, 9.2% hits; AID 2315, 2010; in the data active = inhibition mostly above about 28%, no sharp cut-off; inactive = mostly below about 43%
Pf growth 96h – Primary qHTS for delayed death inhibitors of the malarial parasite plastid, 96 hour incubation; AID 504834, 2011; 320,000 compounds, 6.9% hits; Potency, µM (highest dose often 28.7 µM), usual class: inhibitors; P. falciparum luciferase reporter growth, 96 h
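Cell-based qHTS: luciferase-tagged P. falciparum in erythrocytes (2% hematocrit, 0.05% parasitemia final) incubated with compounds for 96 hours, 37 C, 5% CO2; luciferase detection reagent then added and luminescence measured.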
Large screens that a line does not name were inactive. Unless noted, calls come from the whole dose curve; as a rule, active = well fitted curve in the direction sought with a large enough effect; inconclusive = small, poorly fitted or top-dose-only effect, or another doubt; inactive = no such curve, though single readings can be large; an effect the other way counts as inactive or inconclusive.

COc1ccc(OC)c(N2Cc3ccccc3C2)c1	Pf growth 48h 5.86µM, Pf growth 96h 11.7µM
CCOc1ccccc1CN1CCNC(=O)C1CC(=O)N(C)C1CCOCC1 (stereo not drawn)	Pf growth 48h inconclusive
CCCc1cc(=O)oc2cc(C)cc(OC(C)C(=O)NCCCn3ccnc3)c12 (stereo not drawn)	Pf growth 48h 4.15µM, Pf growth 96h 2.62µM
Cc1nc(-c2ccc3c(c2)OCO3)cs1	Cycloheximide cs 16, Shiga toxin inh 43
O=C(CSc1nnnn1C1CCCC1)Nc1ccccc1F	Cycloheximide cs 13, Shiga toxin inh 31
C(/C=C/c1ccccc1)=N/N1CCN(c2ccccc2)CC1	Cycloheximide cs 16.4
O=C(N/N=C\c1ccc([N+](=O)[O-])s1)c1cncc(Br)c1	Pf growth 48h 8.28µM, Pf growth 96h 3.29µM
CN1C[C@H](C(=O)N[C@]2(C)O[C@@]3(O)[C@@H]4CCCN4C(=O)[C@H](Cc4ccccc4)N3C2=O)C=C2c3cccc4[nH]cc(c34)C[C@H]21	Pf growth 48h 0.3µM, Pf growth 96h 0.3µM (no result: SARS PLpro yeast, AMA1 RON2 block, Cycloheximide cs, Shiga toxin inh)
O=C(COC(=O)C1CC1)c1c[nH]c2ccccc12	Cycloheximide cs 56.7, Shiga toxin inh 75.8
Cc1ccc(CN2CCN(/N=C/C(Br)=C\c3ccccc3)CC2)cc1	Pf growth 48h inconclusive, AMA1 RON2 block inconclusive
CC(C)OCCCNC(=O)c1c(N)n(Cc2cccs2)c2nc3ccccc3nc12	Pf growth 48h 9.3µM, Pf growth 96h 12µM
O=C(CN1CCCC1=O)NC1(C(F)(F)F)NC(=O)N(Cc2ccccc2)C1=O (stereo not drawn)	none (no result: Pf growth 96h)
Cc1cc(N)n2nc(-c3ccccc3)cc2n1	Cycloheximide cs 60, Shiga toxin inh 89
COC(=O)CCCCC(=O)C1C(=O)CC(C)(C)C(C(=O)OC)C1=O (stereo not drawn)	none (no result: Pf growth 96h)
O=C1NN=C(c2ccc(Cl)cc2)CC1c1cccc(Br)c1 (stereo not drawn)	Pf growth 48h 4.1µM
O=C(N/N=C/c1cccnc1)c1cc(-c2ccccc2)nc2ccccc12	Pf growth 96h inconclusive (no result: Pf growth 48h)
Cc1ncsc1CCOC(=O)c1cccc([N+](=O)[O-])c1	Pf growth 96h inconclusive
CCCn1c(SCC(=O)NCC)nc2sc3c(c2c1=O)CCC3	none
COCCCC1CCN(Cc2cn[nH]c2-c2cc(OC)c(OC)c(OC)c2)CC1	Pf growth 96h inconclusive
NC(=O)C1CCN(c2nc(-c3ccc4ccccc4c3)cs2)CC1	Pf growth 48h inconclusive, Pf growth 96h inconclusive (no result: AMA1 RON2 block, Cycloheximide cs, Shiga toxin inh)
Nc1nnc(N)c2ccccc12	Pf growth 96h inconclusive
CC(CCc1ccccc1)NC(=O)CSc1nnnn1C (stereo not drawn)	Pf growth 96h 4.7µM
O=C(NCCCN1CCOCC1)c1sc2cc(F)ccc2c1Cl	Cycloheximide cs 38, Shiga toxin inh 42
CCOc1ccc(/C=N/NC(=O)c2ccccc2NC(=O)c2ccc(OC)cc2)cc1	Cycloheximide cs 60.3, Shiga toxin inh 45.4
Cc1ccc(C2CC(c3cccc(C)c3)n3ncnc3N2)cc1 (stereo not drawn)	Pf growth 96h inconclusive (no result: Pf growth 48h)
COc1ccc(O)c(C(=O)c2cnc3c(c2)c(C)nn3C)c1	Pf growth 48h inconclusive, Pf growth 96h inconclusive
CCOc1ccc(-n2c(C)c(C(C)=O)c3cc(OCC(N)=O)ccc32)cc1	Pf growth 48h 13µM
Nc1nc(-c2ccc3c(c2)NC(=O)CO3)cs1	none (no result: Pf growth 96h)
COc1cc(NC(=O)c2ccco2)c(C(=O)OCC(=O)c2c[nH]c3ccccc23)cc1OC	Pf growth 48h 4.15µM, Pf growth 96h 2.33µM
N/C(=N\OC(=O)c1ccc(F)cc1)c1nonc1N	Cycloheximide cs 48, Shiga toxin inh 71
CCCc1nc2ccccc2[nH]1	Pf growth 96h inconclusive (no result: Pf growth 48h)
O=C(Nc1ccccc1)c1ccc(C(=O)Nc2ccccc2)nc1	Shiga toxin inh 49
Cc1ccc(/C=N/NC(=O)C(O)c2ccccc2)o1 (stereo not drawn)	none
COc1ccc(NC(=O)c2ccc(NC(=O)CN3CCN(c4ccc(O)cc4)CC3)cc2)cc1	none (no result: Pf growth 48h, SARS PLpro yeast, Cycloheximide cs, Shiga toxin inh, Pf growth 96h)
CC(C)(C)NS(=O)(=O)c1ccc(CCC(=O)Nc2ccc3c(c2)OCCO3)cc1	Pf growth 48h inconclusive
COc1ccccc1Nc1nc(N)nc(-c2cc3ccccc3o2)n1	Cycloheximide cs 33, Shiga toxin inh active
c1ccc2c(c1)Nc1cc3ccccc3cc1S2	Cycloheximide cs 26, Shiga toxin inh 47, Pf growth 96h 1.9µM
COC(=O)COc1cccc(NC(=O)c2ccccc2)c1	none
CC(=O)c1c(O)ccc2c(-c3ccccc3)cc(=O)oc12	none
CCOC(CN=c1nc(N(C)C)ss1)OCC	none (no result: Pf growth 48h, SARS PLpro yeast, Cycloheximide cs, Shiga toxin inh, Pf growth 96h)
Cc1nc2ccc(S(=O)(=O)NCC(=O)Nc3cccc(F)c3)cc2s1	none
COc1ccc(-c2cn(-c3ccc(C)cc3C)c(=O)[nH]2)cc1OC	Pf growth 96h inconclusive
Cc1csc(NC(=O)CCCc2cccs2)n1	Cycloheximide cs 46, Shiga toxin inh 48
CCC(=O)c1ccc(OC)c(OC)c1OCc1ccccc1	none (no result: Pf growth 48h, SARS PLpro yeast, Cycloheximide cs, Shiga toxin inh, Pf growth 96h)
C[C@@H](C(=O)NCCc1c[nH]c2ccccc12)[C@@H]1C[C@@]1(C)[C@@H](NC(=O)OCc1ccccc1)c1ccccc1	Pf growth 48h inconclusive, Pf growth 96h inconclusive
C=CCN1c2ccccc2Sc2cnccc21	none (no result: Pf growth 48h, SARS PLpro yeast, Cycloheximide cs, Shiga toxin inh, Pf growth 96h)
CCN(CC)S(=O)(=O)c1ccc(NC(=O)c2ccc(CN3CCOCC3)cc2)cc1	Pf growth 48h 6.6µM
CC(C)[C@H](NC(=O)c1ccco1)C(=O)OCC(=O)c1ccc2c(c1)NC(=O)CO2	none
CC(C)(C)c1cc(C(F)(F)F)n2ncc(-c3ccccc3)c2n1	Pf growth 96h inconclusive
Cc1cc(N2CCN(C)CC2)nc2ccc(NC(=O)CCC(=O)NCCc3ccc(Cl)cc3)cc12	Pf growth 48h 12µM
O=C1Cc2cc(NS(=O)(=O)c3ccc(Cl)cc3)cc3c2N1CCC3	none (no result: Cycloheximide cs, Shiga toxin inh)
COc1ccc(CCNS(=O)(=O)c2cc3c4c(c2)CC(=O)N4CCC3)cc1	Pf growth 48h 9.3µM
O=C(CSc1nnc(-c2ccccc2)c(-c2ccccc2)n1)NC1CCS(=O)(=O)C1 (stereo not drawn)	none
O=C(c1ccccc1F)N1CCN(S(=O)(=O)c2ccc(S(=O)(=O)N3CCCCCC3)cc2)CC1	Pf growth 48h 12µM
CC(=O)c1c(C)oc2c1cc(O)c1ccccc12	Cycloheximide cs 20
FC(F)(F)c1ccccc1/C=N/Nc1ccccn1	Cycloheximide cs 25, Shiga toxin inh 59
CSc1nncc(-c2ccccc2)n1	Pf growth 48h inconclusive, Pf growth 96h inconclusive
